The full data set covers some 7,900 targets. This sample favours those with a hit. About 0.6% of all pairs of compound and target were hits.
Key:
Assay in all cases: log2 fold change, soluble protein after heating vs DMSO (PISA); higher = thermal stabilisation; K562 cells, 10 uM, 30 min; active = over 0.2 and 3.5 SD of the protein, either way, in both replicates (recomputed)
[1] = compound: CC1=C(C=C(C=C1)NC(=O)C2=CC(=CC=C2)C(C)(C)C#N)NC3=CC4=C(C=C3)N=CN(C4=O)C
How it was run: (§1)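 K562 cells at 2×10^6 cells/mL were exposed to 10 μM compound for 30 min, then aliquots were heated for 3 min across 48°C-58°C, pooled, and extracted in PBS containing 0.5% NP-40 at 4°C. The supernatant after 21,000xg for 90 min was taken as soluble protein and measured by TMTpro 16plex LC-MS/MS with channel sums equalised. Thermal stability is reported relative to control samples, with values from duplicates. Fold changes are given on a log2 scale.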

[2] = compound: CC1=C(C=C(C=C1)NC(=O)C2=CC(=CC=C2)N(C)C)NC(=O)C3=CC=C(C=C3)O
How it was run: as §1

[3] = compound: CC1=CC=C(C=C1)SC2=C3C=C(SC3=CN=C2)C(=O)N
How it was run: as §1

[4] = compound: CC1=NC(=CC=C1)C2=C(N=C(N2)C(C)(C)C)C3=CC4=NC=CN=C4C=C3
How it was run: as §1

[5] = compound: CCCCN(Cc1ccc(C(=O)NO)cc1)C(=O)Nc1ccccc1 [Nexturastat A]
How it was run: as §1

[6] = compound: CCCS(=O)(=O)Nc1ccc(F)c(C(=O)c2c[nH]c3ncc(-c4ccc(Cl)cc4)cc23)c1F [vemurafenib]
How it was run: as §1

[7] = compound: CCCS(=O)(=O)Nc1ccc(F)c(C(=O)c2c[nH]c3ncc(Cl)cc23)c1F
How it was run: as §1

[8] = compound: CCCc1cc(C)[nH]c(=O)c1CNC(=O)c1cc(-c2ccnc(N3CCN(C)CC3)c2)cc2c1cnn2C(C)C
How it was run: as §1

[9] = compound: CCN(CC)Cc1ccc2cc(COC(=O)Nc3ccc(C(=O)NO)cc3)ccc2c1 [givinostat]
How it was run: as §1

[10] = compound: CCN(CCCOc1ccc2c(Nc3cc(CC(=O)Nc4cccc(F)c4)[nH]n3)ncnc2c1)CCOP(=O)(O)O [barasertib]
How it was run: as §1

Measured: log2 fold change

ILVBL (UniProt A1L0T0)
inactive: [1] -0.021 | [2] -0.052 | [3] 0.005 | [4] -0.051 | [5] 0.007 | [6] 0.037 | [7] 0.049 | [8] 0.004 | [9] -0.002 | [10] 0.021

IGFBP2 (UniProt P18065)
Chain of UniProt P18065 (P18065 whole entry, looked up): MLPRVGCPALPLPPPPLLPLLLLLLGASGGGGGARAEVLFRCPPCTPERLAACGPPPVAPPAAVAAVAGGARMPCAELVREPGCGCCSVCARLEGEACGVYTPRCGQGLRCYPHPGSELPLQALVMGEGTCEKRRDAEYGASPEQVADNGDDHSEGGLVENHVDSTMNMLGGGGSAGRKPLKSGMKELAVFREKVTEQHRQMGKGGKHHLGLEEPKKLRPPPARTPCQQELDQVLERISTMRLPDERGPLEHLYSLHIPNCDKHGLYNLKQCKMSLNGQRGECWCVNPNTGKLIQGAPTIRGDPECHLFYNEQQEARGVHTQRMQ
inactive: [1] -0.154 | [2] 0.173 | [3] 0.201 | [4] 0.349 | [5] 0.106 | [6] 0.262 | [7] -0.003 | [8] -0.409 | [9] 0.056 | [10] 0.012

KHDC4 (UniProt Q7Z7F0)
inactive: [1] -0.008 | [2] -0.055 | [3] 0.026 | [4] 0.071 | [5] 0.068 | [6] 0.113 | [7] 0.017 | [8] 0.038 | [9] 0.048 | [10] 0.049

LYN (UniProt P07948)
inactive: [1] 0.195 | [2] -0.053 | [3] -0.036 | [4] 0.037 | [5] 0.293 | [6] -0.016 | [7] -0.143 | [8] -0.22 | [9] 0.211 | [10] -0.057

KDELR2 (UniProt P33947)
Chain of UniProt P33947 (P33947 whole entry, looked up): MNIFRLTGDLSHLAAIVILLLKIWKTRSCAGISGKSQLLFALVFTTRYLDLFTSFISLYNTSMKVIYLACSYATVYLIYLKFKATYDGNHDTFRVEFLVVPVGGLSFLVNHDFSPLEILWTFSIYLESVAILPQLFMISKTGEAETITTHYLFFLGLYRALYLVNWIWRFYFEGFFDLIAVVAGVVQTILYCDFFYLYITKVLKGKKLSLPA
inactive: [1] 0.058 | [2] 0.099 | [3] 0.064 | [4] -0.094 | [5] -0.13 | [6] -0.079 | [7] -0.054 | [8] -0.128 | [9] -0.064 | [10] 0.036

KCTD10 (UniProt Q9H3F6)
Chain of UniProt Q9H3F6 (Q9H3F6 whole entry, looked up): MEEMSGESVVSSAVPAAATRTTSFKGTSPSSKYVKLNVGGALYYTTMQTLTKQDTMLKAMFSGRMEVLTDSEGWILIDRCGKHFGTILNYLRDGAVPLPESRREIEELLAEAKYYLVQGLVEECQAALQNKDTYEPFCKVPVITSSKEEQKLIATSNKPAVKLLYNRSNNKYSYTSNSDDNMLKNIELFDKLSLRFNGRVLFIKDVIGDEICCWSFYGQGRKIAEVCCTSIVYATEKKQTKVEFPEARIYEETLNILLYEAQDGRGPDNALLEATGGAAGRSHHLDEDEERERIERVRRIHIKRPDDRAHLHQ
inactive: [1] -0.055 | [2] 0.022 | [3] -0.025 | [4] 0.017 | [5] 0.051 | [6] -0.013 | [7] -0.029 | [8] 0.024 | [9] 0.025 | [10] 0.021

MAPRE3 (UniProt Q9UPY8)
Chain of UniProt Q9UPY8 (Q9UPY8 whole entry, looked up): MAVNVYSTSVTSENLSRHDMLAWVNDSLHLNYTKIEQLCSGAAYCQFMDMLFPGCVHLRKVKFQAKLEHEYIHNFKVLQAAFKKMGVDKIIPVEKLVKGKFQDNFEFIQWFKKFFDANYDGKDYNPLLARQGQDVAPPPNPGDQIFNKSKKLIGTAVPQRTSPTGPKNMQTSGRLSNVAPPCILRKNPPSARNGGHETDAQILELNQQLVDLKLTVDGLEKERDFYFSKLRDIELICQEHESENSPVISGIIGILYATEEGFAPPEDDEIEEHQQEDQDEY
inactive: [1] 0 | [2] -0.002 | [3] -0.021 | [4] 0.074 | [5] -0.07 | [6] 0.041 | [7] 0.06 | [8] 0.136 | [9] -0.037 | [10] 0.027

KRAS isoform 2 (UniProt P01116)
Chain of UniProt P01116 (P01116 whole entry, looked up): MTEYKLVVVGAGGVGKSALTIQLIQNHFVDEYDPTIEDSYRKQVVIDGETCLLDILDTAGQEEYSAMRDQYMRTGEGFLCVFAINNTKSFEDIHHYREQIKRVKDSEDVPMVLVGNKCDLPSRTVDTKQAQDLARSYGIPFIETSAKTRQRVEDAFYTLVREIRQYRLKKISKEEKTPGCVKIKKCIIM
inactive: [1] -0.034 | [2] 0.046 | [3] -0.023 | [4] -0.026 | [5] -0.063 | [6] -0.03 | [7] -0.093 | [8] -0.073 | [9] 0.014 | [10] 0.003

LRBA (UniProt P50851)
inactive: [1] -0.011 | [2] 0 | [3] -0.011 | [4] 0.001 | [5] -0.046 | [6] 0.01 | [7] 0.031 | [8] -0.025 | [9] 0.008 | [10] 0.038

ITM2B (UniProt Q9Y287)
inactive: [1] 0.01 | [2] -0.052 | [3] 0.036 | [4] -0.046 | [5] -0.05 | [6] -0.101 | [7] -0.016 | [8] -0.482 | [9] 0.001 | [10] 0.076

MGST3 (UniProt O14880)
Chain of UniProt O14880 (O14880 whole entry, looked up): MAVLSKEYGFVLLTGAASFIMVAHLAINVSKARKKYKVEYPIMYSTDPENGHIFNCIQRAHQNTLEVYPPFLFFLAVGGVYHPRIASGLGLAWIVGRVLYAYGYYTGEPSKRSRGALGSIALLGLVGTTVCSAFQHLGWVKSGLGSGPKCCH
inactive: [1] -0.029 | [2] 0.005 | [3] 0 | [4] -0.049 | [5] 0.015 | [6] -0.037 | [7] -0.011 | [8] -0.057 | [9] 0.003 | [10] 0.003

IRAK4 (UniProt Q9NWZ3)
Chain of UniProt Q9NWZ3 (Q9NWZ3 whole entry, looked up): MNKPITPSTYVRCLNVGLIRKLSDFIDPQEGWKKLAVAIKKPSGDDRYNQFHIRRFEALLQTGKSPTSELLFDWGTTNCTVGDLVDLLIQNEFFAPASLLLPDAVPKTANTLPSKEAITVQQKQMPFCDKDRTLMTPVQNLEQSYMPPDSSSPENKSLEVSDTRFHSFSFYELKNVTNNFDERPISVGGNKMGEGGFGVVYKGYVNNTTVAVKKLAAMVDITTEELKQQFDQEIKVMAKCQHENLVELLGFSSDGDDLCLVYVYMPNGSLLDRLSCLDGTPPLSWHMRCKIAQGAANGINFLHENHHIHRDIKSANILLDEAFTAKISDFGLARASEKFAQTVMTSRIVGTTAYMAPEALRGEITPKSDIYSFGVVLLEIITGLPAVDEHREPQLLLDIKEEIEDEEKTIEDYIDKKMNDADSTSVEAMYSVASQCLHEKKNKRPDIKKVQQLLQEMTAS
inactive: [1] 0.006 | [2] -0.039 | [3] 0 | [4] 0.03 | [5] 0.009 | [6] 0.041 | [7] 0.068 | [8] -0.003 | [9] 0.062 | [10] 0.024

LPCAT3 (UniProt Q6P1A2)
Chain of UniProt Q6P1A2 (Q6P1A2 whole entry, looked up): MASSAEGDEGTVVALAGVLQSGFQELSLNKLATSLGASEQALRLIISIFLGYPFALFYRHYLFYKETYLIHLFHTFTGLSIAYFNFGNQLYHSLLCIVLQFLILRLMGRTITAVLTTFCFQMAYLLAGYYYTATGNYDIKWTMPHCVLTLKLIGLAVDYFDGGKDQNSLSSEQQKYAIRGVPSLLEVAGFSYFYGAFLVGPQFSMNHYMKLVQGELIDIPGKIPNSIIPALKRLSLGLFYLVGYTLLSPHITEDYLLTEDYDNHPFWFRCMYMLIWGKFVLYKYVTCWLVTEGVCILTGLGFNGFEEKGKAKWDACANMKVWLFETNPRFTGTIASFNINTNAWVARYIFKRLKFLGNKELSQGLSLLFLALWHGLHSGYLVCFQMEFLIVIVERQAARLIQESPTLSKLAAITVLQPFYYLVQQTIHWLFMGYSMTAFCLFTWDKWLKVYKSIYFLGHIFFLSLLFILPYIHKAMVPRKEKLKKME
inactive: [2] -0.029 | [3] 0.052 | [4] 0.033 | [5] -0.226 | [6] -0.019 | [7] 0.036 | [8] 0.089 | [9] 0.031 | [10] -0.005
active: [1] 0.289

MCU (UniProt Q8NE86)
Chain of UniProt Q8NE86 (Q8NE86 whole entry, looked up): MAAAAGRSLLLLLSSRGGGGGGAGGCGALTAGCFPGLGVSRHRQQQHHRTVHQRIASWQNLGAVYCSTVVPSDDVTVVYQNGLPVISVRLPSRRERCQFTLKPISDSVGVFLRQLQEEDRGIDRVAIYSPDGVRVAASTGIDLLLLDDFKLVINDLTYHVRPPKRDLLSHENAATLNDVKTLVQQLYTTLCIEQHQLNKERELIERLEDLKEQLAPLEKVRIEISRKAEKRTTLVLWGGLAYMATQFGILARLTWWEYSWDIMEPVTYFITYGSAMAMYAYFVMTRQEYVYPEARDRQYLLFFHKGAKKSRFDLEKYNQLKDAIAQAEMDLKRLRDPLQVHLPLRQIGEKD
inactive: [1] 0 | [2] 0.051 | [3] 0.094 | [4] 0.002 | [5] 0.002 | [6] 0.026 | [7] 0.022 | [8] -0.075 | [9] 0.013 | [10] 0.014

KLC2 (UniProt Q9H0B6)
Chain of UniProt Q9H0B6 (Q9H0B6 whole entry, looked up): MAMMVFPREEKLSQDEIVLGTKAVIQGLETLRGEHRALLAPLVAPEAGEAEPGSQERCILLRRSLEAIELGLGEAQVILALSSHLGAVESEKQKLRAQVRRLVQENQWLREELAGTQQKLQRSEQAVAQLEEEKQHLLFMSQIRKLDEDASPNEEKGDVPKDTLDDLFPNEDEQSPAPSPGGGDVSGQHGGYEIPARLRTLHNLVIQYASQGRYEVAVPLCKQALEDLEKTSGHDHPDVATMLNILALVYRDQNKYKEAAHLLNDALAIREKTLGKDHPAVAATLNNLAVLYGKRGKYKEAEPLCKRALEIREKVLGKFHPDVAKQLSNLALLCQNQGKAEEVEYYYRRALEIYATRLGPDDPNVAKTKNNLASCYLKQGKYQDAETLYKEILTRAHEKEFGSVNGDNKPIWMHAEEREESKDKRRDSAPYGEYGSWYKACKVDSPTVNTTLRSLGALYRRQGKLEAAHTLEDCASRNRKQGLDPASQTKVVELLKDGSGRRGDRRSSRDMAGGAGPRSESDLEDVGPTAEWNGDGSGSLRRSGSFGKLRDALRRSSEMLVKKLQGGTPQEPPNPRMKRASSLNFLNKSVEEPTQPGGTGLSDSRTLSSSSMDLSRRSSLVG
inactive: [1] 0.025 | [2] -0.055 | [3] 0.021 | [4] 0.015 | [5] 0.001 | [6] 0.012 | [7] 0.096 | [8] 0.001 | [9] 0.044 | [10] 0.006

ME2 (UniProt P23368)
inactive: [1] -0.01 | [2] -0.057 | [3] -0.044 | [4] -0.017 | [5] 0.015 | [6] 0.011 | [7] 0.002 | [8] 0.022 | [9] 0.027 | [10] 0.018

IK (UniProt Q13123)
Chain of UniProt Q13123 (Q13123 whole entry, looked up): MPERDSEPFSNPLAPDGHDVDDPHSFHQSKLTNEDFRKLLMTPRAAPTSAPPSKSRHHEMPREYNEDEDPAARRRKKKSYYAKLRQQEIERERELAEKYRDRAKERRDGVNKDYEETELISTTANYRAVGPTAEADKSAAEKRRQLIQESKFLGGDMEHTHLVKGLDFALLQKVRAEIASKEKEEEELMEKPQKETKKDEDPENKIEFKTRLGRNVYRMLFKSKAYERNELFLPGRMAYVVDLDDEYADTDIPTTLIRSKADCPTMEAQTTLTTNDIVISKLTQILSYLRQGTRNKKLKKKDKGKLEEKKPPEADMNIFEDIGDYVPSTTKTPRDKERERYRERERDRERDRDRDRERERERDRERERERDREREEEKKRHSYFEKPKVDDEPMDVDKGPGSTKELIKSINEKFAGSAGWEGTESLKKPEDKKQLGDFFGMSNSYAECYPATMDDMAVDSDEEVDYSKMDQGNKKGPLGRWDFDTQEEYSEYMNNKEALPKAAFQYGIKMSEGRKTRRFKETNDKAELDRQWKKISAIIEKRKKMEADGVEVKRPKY
inactive: [1] 0.032 | [2] 0.039 | [3] -0.035 | [4] -0.026 | [5] 0.093 | [6] 0.086 | [7] -0.002 | [8] 0.036 | [9] 0.021 | [10] 0.047

MAP3K4 isoform 2 (UniProt Q9Y6R4)
inactive: [1] -0.012 | [2] 0.026 | [3] -0.018 | [4] -0.003 | [5] 0.008 | [6] -0.033 | [7] -0.001 | [8] -0.012 | [9] -0.015 | [10] 0.02

ITIH4 (UniProt Q14624)
inactive: [1] -0.14 | [2] 0.166 | [3] 0.135 | [4] 0.214 | [5] 0.014 | [6] 0.224 | [7] 0.012 | [8] -0.211 | [9] -0.005 | [10] 0.014

IWS1 (UniProt Q96ST2)
inactive: [1] -0.083 | [2] 0.007 | [3] -0.015 | [4] -0.02 | [5] 0.029 | [6] 0.046 | [7] -0.003 | [8] -0.017 | [9] 0.051 | [10] 0.002

KLHDC4 (UniProt Q8TBB5)
inactive: [1] -0.027 | [2] -0.003 | [3] -0.007 | [4] -0.092 | [5] 0.18 | [6] 0.096 | [7] 0.076 | [8] -0.223 | [9] -0.011 | [10] 0.028

MAPKAPK5 (UniProt Q8IW41)
Chain of UniProt Q8IW41 (Q8IW41 whole entry, looked up): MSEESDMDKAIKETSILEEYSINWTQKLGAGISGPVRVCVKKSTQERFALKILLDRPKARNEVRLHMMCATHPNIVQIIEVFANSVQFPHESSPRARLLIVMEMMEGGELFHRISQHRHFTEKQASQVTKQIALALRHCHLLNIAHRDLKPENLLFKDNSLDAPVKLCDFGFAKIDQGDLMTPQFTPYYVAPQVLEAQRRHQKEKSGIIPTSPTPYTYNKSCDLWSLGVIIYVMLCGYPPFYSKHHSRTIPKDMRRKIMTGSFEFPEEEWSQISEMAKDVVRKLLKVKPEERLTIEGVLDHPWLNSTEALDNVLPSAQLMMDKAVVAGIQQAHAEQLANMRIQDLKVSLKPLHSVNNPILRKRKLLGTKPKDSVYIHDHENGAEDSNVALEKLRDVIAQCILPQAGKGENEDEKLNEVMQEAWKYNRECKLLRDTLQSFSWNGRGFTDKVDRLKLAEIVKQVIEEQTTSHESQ
inactive: [1] 0.004 | [2] -0.02 | [3] -0.015 | [4] 0.013 | [5] 0.003 | [6] 0.028 | [7] 0.11 | [8] 0.038 | [9] 0.225 | [10] -0.03

LIAS (UniProt O43766)
inactive: [1] -0.044 | [2] 0.119 | [3] -0.128 | [4] -0.002 | [5] -0.057 | [6] -0.013 | [7] -0.13 | [8] -0.01 | [9] -0.06 | [10] -0.001

KPNB1 (UniProt Q14974)
inactive: [1] 0.049 | [2] -0.041 | [3] 0 | [4] -0.015 | [5] 0.119 | [6] 0.07 | [7] 0.076 | [8] 0.052 | [9] 0.085 | [10] 0.02

MAP4 (UniProt P27816)
inactive: [1] -0.006 | [2] 0.007 | [3] -0.018 | [4] -0.01 | [5] 0.003 | [6] -0.018 | [7] -0.007 | [8] 0.002 | [9] -0.004 | [10] -0.046

MED8 isoform 2 (UniProt Q96G25)
Chain of UniProt Q96G25 (Q96G25 whole entry, looked up): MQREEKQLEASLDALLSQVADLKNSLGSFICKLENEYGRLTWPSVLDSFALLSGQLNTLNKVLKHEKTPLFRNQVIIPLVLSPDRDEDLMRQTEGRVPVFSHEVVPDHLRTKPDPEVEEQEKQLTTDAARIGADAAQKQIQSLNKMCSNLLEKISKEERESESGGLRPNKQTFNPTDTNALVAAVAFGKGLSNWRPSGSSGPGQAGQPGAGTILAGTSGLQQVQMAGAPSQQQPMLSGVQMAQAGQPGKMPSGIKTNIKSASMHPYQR
active: [6] 0.36
inactive: [1] -0.085 | [2] 0.038 | [3] -0.03 | [4] 0.089 | [5] 0.045 | [7] -0.027 | [8] 0.081 | [9] -0.038 | [10] -0.059

MED1 (UniProt Q15648)
inactive: [1] -0.043 | [2] 0.084 | [3] -0.067 | [4] -0.06 | [5] 0.079 | [6] -0.028 | [7] -0.034 | [8] -0.006 | [9] 0.001 | [10] -0.023

Reference: the supplement of paper PMC10849652
